# CYP2C19 activ: activators of human cytochrome P450 2C19; P33261; recombinant CYP2C19, luciferin-H EGE luminescence; hits give high values; 0 = fully inhibited enzyme, 1 = untreated enzyme; activation factor at 5 µM; 96,000 tested, under 10 active;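 active means activation factor of at least 2 at 5 µM in the primary screen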
# Target sequence (P33261 whole entry, looked up): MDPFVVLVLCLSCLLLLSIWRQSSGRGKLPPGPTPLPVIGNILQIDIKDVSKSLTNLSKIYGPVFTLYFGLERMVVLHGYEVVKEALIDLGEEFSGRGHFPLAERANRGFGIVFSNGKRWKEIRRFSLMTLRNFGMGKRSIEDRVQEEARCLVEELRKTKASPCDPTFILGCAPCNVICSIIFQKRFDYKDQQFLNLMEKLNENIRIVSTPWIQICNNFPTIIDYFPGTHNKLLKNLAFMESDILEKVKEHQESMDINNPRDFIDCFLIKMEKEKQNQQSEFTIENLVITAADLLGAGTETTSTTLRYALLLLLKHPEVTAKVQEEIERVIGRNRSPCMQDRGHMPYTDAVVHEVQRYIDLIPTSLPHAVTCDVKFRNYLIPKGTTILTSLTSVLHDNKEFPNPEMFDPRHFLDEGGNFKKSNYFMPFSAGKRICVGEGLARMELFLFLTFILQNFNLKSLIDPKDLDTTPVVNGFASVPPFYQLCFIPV
# CYP2C9 act: CYP2C9 (human) activation; P11712; recombinant CYP2C9, luciferin-H conversion, luminescence; hits give high values; factor 1 = untreated enzyme, 0 = blocked; activation factor at 5 µM; 1.4% of 96,000 active;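 active means activation factor of 2 or more for CYP2C9 at a 5 µM dose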
# CYP2C9 inh: inhibitors of human CYP2C9 | P11712 | CYP2C9 Supersomes, luciferin-H conversion, luminescence | inhibition, % at 5 µM | 20% of 96,000 active;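 active means blocking of liver enzyme CYP2C9 beyond about 50% at 5 µM, limit read from the data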
# Cav3 T inh: human Cav3.2 channel inhibition, primary screen. O95180. Cav3.2-expressing cells, Fluo-4 calcium fluorescence FDSS; hits give low values. B-score at 10 µM. 4% of 100,000 active. AID 449739;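 active means single-dose well whose peak fluorescence ratio is a statistical outlier from its plate by either plate-standardised score or position-corrected B-score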
# CYP2C19 inhib: blocks human cytochrome P450 2C19; P33261; CYP2C19 Supersomes, luciferin-H EGE luminescence, 30 min; inhibition, % at 5 µM; 21% of 96,000 active; AID 778;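 active means CYP2C19 inhibition above a set limit at 5 µM in the primary screen, cut at about 50% in these data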
# Hits are given with their value; - = inactive; . = no result given. Hits are enriched below; roughly 27% of the tested compounds scored in any of these assays.
SMILES,CYP2C19 activ,CYP2C9 act,CYP2C9 inh,Cav3 T inh,CYP2C19 inhib
CC(C)CN1C(=O)c2ccc(C(=O)Nc3nccs3)cc2C1=O,-,-,-,.,-
CCOC(=O)c1sc(NC(=O)C(CC)OC(=O)C(CC(C)C)NC(=O)c2ccccc2)nc1C (configuration not stated),-,-,-,-4,55
CCn1c(SCC(=O)Nc2nc(-c3ccc(C)cc3)cs2)nnc1-c1ccccc1O,-,-,71.6,-,57.2
CCN(CC)C(=O)Nc1c(C)n(C)n(-c2ccccc2)c1=O,.,.,.,-,.
C=CCn1c(=S)[nH]c2sc3c(c2c1=O)CCC3,.,.,.,-,.
CCOC(=O)c1[nH]c(COC(=O)CCCOc2ccccc2)c(C(=O)OCC)c1C,-,-,80,-,-
CCOC(=O)c1cnn(-c2ccccc2)c1-n1cccc1C(=O)C(=O)Nc1ccc(OC)cc1,-,-,80,-,-
Cc1ccc2cc(CN(Cc3ccco3)S(=O)(=O)c3c(C)ccc4nsnc34)c(=O)[nH]c2c1,-,-,89,-,54
Cc1ccc(C2N(C)c3ccccc3-c3nc4ccccc4n32)o1 (configuration not stated),-,-,92.6,-5.37,86.9
S=C(Nc1ccccc1Cl)Nc1ccc(Cl)cc1Cl,-,-,-,-,58
CC(CN1CCCCC1)OC(=O)c1ccc(Cl)cc1Cl (configuration not stated),-,-,-,-,-
O=C(Nc1cccs1)OCCN1CCN(Cc2ccccc2)CCC1=O,.,.,.,-,.
Cn1cccc1C(=O)NC(=O)CSc1nnc(C2CC2)n1-c1ccccc1,-,-,-,-,55.2
CCCCn1c(=O)c2ccccc2c2ccccc2c1=O,-,-,72,-,82
Cc1c(NC(=O)CSc2nc3ccccc3n2C)c(=O)n(-c2ccccc2)n1C,-,2.1,-,-,-
CCCC(=O)NC(C)c1nc(-c2ccc(C)cc2)no1 (configuration not stated),.,.,.,-,.
CC(C)(C)c1cc(Br)ccc1OCC(=O)Nc1ncn[nH]1,-,-,-,-,54
Cc1ccc(C)c2c(SC(C)C(=O)NCc3ccco3)nc(-c3ccccc3)nc12 (configuration not stated),.,.,.,-,.
COC(=O)C1=C(C)N(c2ccc(F)cc2)C(=O)C1,-,-,-,-,59.7
CS(=O)(=O)N1CCN(C2Cc3ccccc3C2)CC1,-,-,-,.,57
N#Cc1cc(-c2ccccc2)c[nH]c1=O,-,-,-,-,-
Cc1nnc(SCCn2c(N(C)Cc3ccccc3)nc3c2c(=O)n(C)c(=O)n3C)s1,.,.,.,-,.
Cc1ccc2nc(-c3cccnc3SCC(=O)N3c4ccccc4CC3C)[nH]c2c1 (configuration not stated),-,-,-,-4.4,-
O=C(Cn1nnc(-c2ccc(S(=O)(=O)N3CCCC3)cc2)n1)NCC1CCCO1 (configuration not stated),-,-,70,-,-
CCCC(C(=O)NC1CCCC1)N(C(=O)Cn1nnc(-c2ccc(C)o2)n1)c1ccccc1OC (configuration not stated),-,-,81,-,88
SMILES,CYP2C19 activ,CYP2C9 act,CYP2C9 inh,Cav3 T inh,CYP2C19 inhib
O=C(Nc1ccc2c(c1)OCCO2)C1CCN(C(=O)c2ccc(Br)cc2)CC1,-,-,85,-,-
CC(C)(C)NC(=O)COC(=O)Cc1ccc(Cl)cc1,-,-,-,-,-
Fc1ccc2c(Cl)c(-c3nnc(-c4cccs4)o3)sc2c1,-,-,-,-,-
CCCn1nnnc1NCc1ccccc1OCc1cccs1,-,-,-,-,-
Cc1noc(C)c1C(=O)Nc1sc(C)c(C)c1C#N,-,-,62,-,-
O=[N+]([O-])c1ccc(N2N=C(c3ccco3)CC2c2ccccc2)cc1 (configuration not stated),-,-,78,-5,-
CCn1c2ccccc2c2cc(NC(=O)COC(=O)Cc3cn4ccsc4n3)ccc21,-,-,-,-,90
Cc1ccc2nc(SCC(=O)N3c4ccccc4CC3C)c(C)cc2c1 (configuration not stated),-,-,67,-,-
CCCC(c1nnnn1C1CCCC1)N1CCN(c2ccccc2F)CC1 (configuration not stated),-,-,97.2,-,79.5
O=C(Nc1ccc2c(c1)OCCO2)C1CCN(C(=O)c2ccccc2)CC1,-,.,.,-,-
O=C(OCCN1C(=O)CCC1=O)c1ccc(S(=O)(=O)N2CCCCC2)cc1,-,-,-,.,-
O=C(c1cc(-c2cccc(O)c2)on1)N1CCOCC1,-,-,-,-,59
O=C(C1CCN(c2ccc(N3CCOCC3)nn2)CC1)N1CCN(c2ccc(F)cc2)CC1,-,-,-,-,-
CCCCN(C)C(=O)C(Cc1ccccc1)NS(=O)(=O)c1ccc2c(c1)c(=O)n(C)c(=O)n2C (configuration not stated),-,-,-,-,-
CCOc1ccccc1NC(=O)Cn1c(=O)c2ccccc2n(CC)c1=O,.,.,.,-,.
COc1ccc(Nc2nc(-c3sc(NC(C)=O)nc3C)cs2)cc1,-,-,81.1,.,82.2
CCOC(=O)c1c(C)c(C(=O)N2CCc3ccccc3C2)c(C)n1CC,-,-,-,-,85.6
CC(=O)NCCN=Cc1sc2ccccc2c1O,-,-,-,-,-
CCNc1nc(Oc2c(Cl)cccc2Cl)cc(C(F)(F)F)n1,-,-,-,-,-
CC(=O)NC(CC(C)C)C(=O)NC(CO)C(=O)NC(CCC(=O)O)C(=O)NC(C)C(=O)NC(CC(C)C)C(N)=O (configuration not stated),.,.,.,-,.
O=C(c1cnn2c1NC(c1ccc(Br)cc1)CC2C(F)(F)F)N1CCN(C23CC4CC(CC(C4)C2)C3)CC1 (configuration not stated),.,.,.,-,.
COC(=O)c1nn(-c2cccc(C(F)(F)F)c2)c(=O)cc1Sc1ccccn1,-,-,70,-,56
O=C(CNC(=O)c1ccc(Br)cc1)NCCc1nc2ccccc2[nH]1,-,-,58,-,-
Cc1ccccc1C(=O)NC1CCN(Cc2nnnn2CCc2ccccc2)CC1,-,-,-,-,-
Fc1ccc(-n2nnc(-c3nccs3)n2)cc1,.,.,.,-,.
SMILES,CYP2C19 activ,CYP2C9 act,CYP2C9 inh,Cav3 T inh,CYP2C19 inhib
CC(C)OCCCNc1nc2c([nH]1)c(=O)n(C)c(=O)n2C,-,-,-,-,-
O=C(O)CCCCC1SCC2NC(=O)NC21 (configuration not stated),-,-,-,-,-
O=C(Nc1ccc2nc(-c3ccccc3)[nH]c2c1)c1ccco1,-,-,58,-,61
CCc1nccn1S(=O)(=O)c1ccc(C)c(C)c1,-,-,-,-,-
Cc1[nH]nc2c1C1(CCN(C(=O)OCc3ccccc3)CC1)C(C#N)=C(N)O2,-,-,-,-,68
CN(Cc1ccccc1)C(=O)CCS(=O)(=O)c1ccc2c(c1)n(C)c(=O)c(=O)n2C,-,-,-,-4.9,-
O=C(Cn1cc2c(n1)CCCC2)NCCCN1CCN(c2ccccc2F)CC1,-,-,-,-,-
Cc1ccc(-c2nc(-c3ccccc3)no2)cc1,-,-,-,-,66
O=C(c1ccc(S(=O)(=O)N2CCC(c3nc4ccccc4s3)CC2)cc1)N1CCOCC1,-,-,-,.,-

# Screens: PubChem BioAssay, several laboratories
